Source: PubChem BioAssay AID893 (National Center for Advancing Translational Sciences (NCATS), 2007)
The whole screen tested about 75,000 compounds, of which about 5,700 (7.6%) were called active. Inconclusive results (about 7%) are left out. The full list was thinned out, with actives kept by preference. Values without a mark were called inactive. Calls come from the whole dose curve; as a rule, active = well fitted inhibition curve with a large enough effect; inconclusive = small, poorly fitted or top-dose-only effect; inactive = no such curve, though single readings can be large or run the other way.

target: 3-hydroxyacyl-CoA dehydrogenase type-2 (Homo sapiens) (UniProt Q99714); test: qHTS Assay for Inhibitors of HSD17B4, hydroxysteroid (17-beta) dehydrogenase 4; details: recombinant HSD17B10, NADH fluorescence kinetic; series mostly up to 57.1 µM; activity change, negative = inhibition: at the top concentration;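 note: the protocol describes HADH2 (HSD17B10) and not the HSD17B4 of the title; nearly all actives have a fitted effect of over 70% in size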
Summary of the method: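 Enzyme plus compound, 15 min room temperature; substrate mix added (NAD+ 1 mM, beta-hydroxybutyryl-CoA 90 uM final); plates read kinetically for NADH fluorescence. HADH2 was His-tagged, E. coli-derived, 20 nM.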
% is set by controls: 0 for no effect and ±100 for the full control effect; potency is the fitted concentration of half-maximal effect.

| SMILES | activity change, negative = inhibition | Potency |
| --- | --- | --- |
| CCOC(=O)N1CCN(C(=O)CSc2ccc(Cl)cc2)CC1 | -3% | – |
| O=C(NCc1ccccn1)Nc1ccc(F)cc1 | 7.82% | – |
| O=C(NC1CCCCC1)C1CCCN(S(=O)(=O)c2cccs2)C1 (stereo unspecified) | 5.88% | – |
| CN(CCCNC(=O)CN1C(=O)CC(C)(C)S(=O)(=O)c2ccccc21)C1CCCCC1 | 7.28% | – |
| Cn1c(CNC(=O)C(C)(C)C)nc2ccccc21 | 4.46% | – |
| CN(C)CCCn1c2ccccc2c2cnccc21 | 7.17% [at 11.4 µM] | – |
| CCCCn1c(SCC(=O)NCC2CCCO2)nc2ccc(N3CCOCC3)cc2c1=O (stereo unspecified) | – | 31.6 µM (active) |
| Cc1cc(C)cc(N(CC(=O)Nc2c(C)n(C)n(-c3ccccc3)c2=O)S(C)(=O)=O)c1 | 3.4% | – |
| CCC[C@@H]1C[C@@]1(CCC)[C@@H](NC(=O)c1ccccc1)c1ccc(C(=O)OC)cc1 | 0.355% | – |
| Cc1nnc(SCC(=O)NCc2ccccc2)s1 | 4.45% | – |
| COc1ccc2oc(=O)c(C(=O)N3CCCc4ccccc43)cc2c1 | 4.06% | – |
| C[N+]1(CCN=C=NC2CCCCC2)CCOCC1 | -0.294% [at 11.4 µM] | – |
| CCN1C(=O)CS/C1=N\c1nccs1 | 0.908% | – |
| CCOC(=O)c1cc(C)sc1NC(=O)C1CCC1 | -15.9% | – |
| COc1ccc(/C=C/NC(=O)c2ccc(OC)cc2)cc1 | 7.09% [at 11.4 µM] | – |
| Cc1cc(NCc2ccco2)n2c(nc3ccccc32)c1C#N | – | 3.16 µM (active) |
| CCCc1[nH]nc2c1C(c1ccc(OC(=O)c3ccco3)cc1)C(C#N)=C(N)O2 (stereo unspecified) | 3.66% | – |
| CC(C)(C)C(=O)CCN1C(=O)C2(OCCO2)c2ccccc21 | -5.73% | – |
| O=C(Nc1cccc(C(=O)N2CCCC2)c1)c1ccccc1 | 4.43% | – |
| COc1cc2cc(CN(CCN3CCCC3)C(=O)Nc3ccccc3Cl)c(=O)[nH]c2cc1OC | – | 25.1 µM (active) |
| CO[C@H]1COC(=O)C/C=C\[C@H](C)COC(=O)[C@@H](OCc2ccccc2)/C=C\[C@@H]1C | -3.84% [at 11.4 µM] | – |
| Cc1cc(C)n(-c2nc(SCC(=O)N3CCCC3)c3c4c(sc3n2)CCCC4)n1 | 4.86% | – |
| COC(=O)c1ccc(C2C3=C(Nc4nnnn42)c2ccccc2OC3)cc1 (stereo unspecified) | – | 25.1 µM (active) |
| CCCc1nnc(NC(=O)c2cc(OC)cc(OC)c2)s1 | -11.4% | – |
| O=C(c1ccccc1)N1CCN(C(=O)N2CCCCC2)CC1 | 3.89% | – |
| CCN(CC)CCCCn1c(-c2ccccc2)nc2c(N3CCOCC3)nc(C)nc21 | – | 20 µM (active) |

| SMILES | activity change, negative = inhibition | Potency |
| --- | --- | --- |
| CC(=O)Nc1cccc(-c2cnc3ccccc3n2)c1 | -2.86% | – |
| Clc1ccc(CSc2nnc([C@@H]3CCCN3)o2)cc1 | 0.227% | – |
| COC(=O)[C@@]1(Cc2ccccc2)[C@H]2c3cc(C(=O)N4CCCC4)n(Cc4ccc(C)o4)c3C[C@H]2CN1C(=O)c1ccccc1 | 11.8% | – |
| CCOc1ccc(C(=O)Nc2cc(OC)ccc2OC)cc1 | -11.3% | – |
| COc1ccc(N2CCN(C(c3cc4ccc(C)cc4[nH]c3=O)c3nnnn3C3CCCC3)CC2)cc1 (stereo unspecified) | -0.718% | – |
| O=C1Nc2c(Br)cc(Br)cc2C1(O)N1CCOCC1 (stereo unspecified) | 0.821% | – |
| Cc1ccc(CNC(=O)C2CCCN(S(C)(=O)=O)C2)cc1 (stereo unspecified) | 6.68% | – |
| Cc1ccc(NC(=O)CCNS(=O)(=O)c2ccc3c(c2)oc(=O)n3C)cc1C | 6.7% | – |
| Nc1ccc(-c2nnc(-c3ccc(-c4ccccc4)cc3)o2)cc1 | – | 5.01 µM (active) |
| COC(=O)[C@H](C)[C@H]1C[C@]1(C)[C@H](NC(=O)OCc1ccccc1)c1ccccc1 | -4.85% | – |
| Cc1ccccc1C(=O)O | 1.89% | – |
| CCCc1nc2c(C)cc(-c3nc4ccccc4n3C)cc2n1Cc1ccc(-c2ccccc2C(=O)O)cc1 | – | 31.6 µM (active) |
| O=C(CSc1nnc(-c2ccco2)n1-c1ccccc1)NCCc1ccccc1 | -6.42% | – |
| CN(C)/C=N/c1cc(=O)n(C)c(=O)n1CC1CC1 | -6.59% | – |
| N#CCC(=O)NC(=O)NCC1CC1 | 26.3% | – |
| CCCCn1nnnc1NCc1cc(OC)c(OC)c(OC)c1 | 13.8% | – |
| O=C(Nc1cccc(OCC(=O)N2CCOCC2)c1)C1CCCCC1 | 10.2% | – |
| COC(=O)c1ccc2c(=O)n(CC3CCCO3)c(=S)[nH]c2c1 (stereo unspecified) | -2.48% | – |
| CCc1c(C)nc2cc(-c3cccs3)[nH]n2c1=O | – | 31.6 µM (active) |
| O=S(=O)(N1CCOCC1)N1CCN(c2ccccc2F)CC1 | 0.766% | – |
| COc1ccc2[nH]c(=O)c(CN(Cc3nnnn3CCc3ccccc3)CC3CCCO3)cc2c1 (stereo unspecified) | – | 25.1 µM (active) |
| COc1ccc(-c2nc3cnc(Oc4ccccc4)nc3n(Cc3cccs3)c2=O)cc1 | – | 12.6 µM (active) |
| O=C(CSc1nc(-c2ccco2)cc(C(F)(F)F)n1)NCc1cccs1 | -24.8% | – |
| O=C(c1cccc(C(=O)N2CCN(c3ccc(F)cc3)CC2)c1)N1CCN(c2ccc(F)cc2)CC1 | 3.89% | – |
| Cc1ccc(S(=O)(=O)NCC(=O)N(CC(=O)NC2CCCCC2)Cc2ccco2)cc1 | 2.39% | – |
